For 100 compounds, Potency and activity, negative = toxicity results are on record in PubChem BioAssay AID686971 (National Center for Advancing Translational Sciences (NCATS), 2013).

Screen size: about 360,000 compounds; about 7,500 (2.1%) were called active. A call without a number means that no potency is given here. Inconclusive results (about 8%) are left out. Calls follow the shape of the dose curve; as a rule, active = well fitted cell-killing curve with a large enough effect; inconclusive = small, poorly fitted or top-dose-only effect, or effect the other way, or another doubt; inactive = no such curve, though single readings can be large or run the other way. The sample as a whole holds a higher share of actives than the screen did.
Potency is read from the fitted curve at half-maximal effect.

This assay in a line: qHTS for induction of synthetic lethality in tumor cells producing 2HG: qHTS for the HT-1080-IDH1KD cell line. Conditions: HT-1080 IDH1 knockdown viability, ATP luminescence, 48 h; series mostly up to 46.1 µM. In a few lines: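 CellTiter-Glo luminescence after 48 h compound exposure at 37 degrees C of IDH1-knockdown HT-1080 cells in 5% FBS RPMI. %Activity scaled between DMSO wells and cell-free media wells, with curves fitted and assigned curve classes.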
In the case of `Cc1ccc(S(=O)(=O)N2CCN(CC(=O)N/N=C/c3cc([N+](=O)[O-])ccc3Cl)CC2)cc1`, the Potency entry is “inactive”. As to `Cc1nc(C(F)(F)F)ccc1C(=O)N1CCC1(C)C(=O)NS(=O)(=O)c1ccccc1` (stereo not given), the Potency result was “inactive”. Same read-out and setting: to `Cc1cccc(C)c1-n1nnnc1C1(C)CCC(=O)N1CCOc1ccccc1` (stereo not given) belongs “inactive”; to `CC(C)c1cc(C(=O)NC2CCCCCC2)c2ccccc2n1`, “inactive”; to `Cc1cc(Br)cn2c(Cc3ccsc3)c(-c3ccc(C#N)cc3)nc12`, “inactive”. On to `O=C(c1cccc([N+](=O)[O-])c1)N1CCN(Cc2ccccc2)CC1`, for which the Potency entry was “inactive”.

On to `Cc1nn(C)c(C)c1NS(=O)(=O)c1ccc(OC(F)(F)F)cc1`, for which the Potency result is “inactive”.

Consider `Oc1c(Cl)cc(Cl)cc1/C=N/c1ncn[nH]1`, for which the Potency result is “inactive”. `CCOC(=O)C1(C)CCCN(C(=O)c2cccc(Cl)c2)C1` (stereo not given): the Potency entry is “inactive”. On the same count and under the same terms, to `CC(=O)c1cccc(-c2cnc3c(NC=O)cc(-c4cccc(C(=O)N(C)C)c4)cn23)c1` belongs “inactive”; to `Clc1ccc2nc(-c3ccccc3)nc(C(Cl)Cl)c2c1`, 7.31 µM (active); to `Cc1cc(C(=O)CCC(=O)NNC(=O)c2ccccc2O)c(C)s1`, “inactive”. The same measure, in the same setting: to `C=CCNc1nc(N)c([N+](=O)[O-])c(NC2CCCCC2)n1` belongs “inactive”.

With `COc1ccc(C(=O)NCC(=O)N/N=C/c2ccc([N+](=O)[O-])o2)cc1OC`, the Potency was 14.6 µM (active).

Regarding `C/C(=N\NC(=S)NCc1ccccc1)c1ccc(Cl)cc1`, the Potency result was “inactive”. As for `COC(=O)c1ccc(NCc2cc(O)ccc2O)cc1`, the Potency is 20.6 µM (active).

`Cc1cc2nc(-c3ccc(F)cc3)c(Cc3ccsc3)n2c(C)c1Br`: the Potency result was “inactive”. Still for that read-out and setting: to `O=Cc1cn(CCOc2ccc(F)cc2)c2ccccc12` belongs “inactive”; to `CCOC(=O)c1cc(C)nc(S(C)(=O)=O)c1C#N`, 20.6 µM (active); to `CCOC(=O)C1=C(C)Nc2nc3ccccc3n2C1c1cccs1` (stereo not given), “inactive”.

With `O=C(CSc1ccccc1)Nc1nnc(/C=C/c2ccccc2)s1`, the Potency was 18.4 µM (active).

For the compound `CC(=O)Nc1ccc(NC(=O)COC(=O)c2ccccc2C(=O)c2ccccc2)cc1`, the Potency result is “inactive”. Turning to `C=CCNC(=O)/C(=C\c1cccc([N+](=O)[O-])c1)NC(=O)c1ccccc1`, the Potency result was “inactive”.

Turning to `COc1ccc(C(=NN)c2ccc(OC)cc2)cc1`, the Potency result was “inactive”.

On to `COc1ccc(CN2C(=O)C(CC(=O)NCCN3CCOCC3)CC(C(=O)N(C(C)C)C(C)C)=C2C)cc1` (stereo not given), for which the Potency result was “inactive”. On to `CCOc1cc(C=NNC(=O)CCCC(=O)NN=Cc2ccc(O)c(OCC)c2)ccc1O`, for which the Potency result was “inactive”.

For the compound `CC(C)n1c(-c2cccs2)nc2ccccc21`, the Potency result was “inactive”. On the same count and under the same terms, to `COCCNc1ncnc2c1ncn2[C@H]1CN(Cc2ccc(OC)cc2)C[C@@H](CO)O1` belongs “inactive”; to `O=C(O)c1ccc(NC(=O)c2cn(-c3ccccc3)nc2-c2ccc(Cl)cc2)cc1`, 20.6 µM (active). With `CCCc1cc(=O)[nH]c(SCC(=O)c2cc(C)n(CCC)c2C)n1`, the activity, negative = toxicity was 2.35% [at 9.24 µM] (inactive). Regarding `CCOC(=O)C(C(=O)c1ccccc1)C(c1ccccc1)c1nccc2ccccc12` (stereo not given), the Potency result is “inactive”. The same measure, in the same setting: to `COc1ccc(NC(=O)c2sc(=O)n(Cc3ccc(S(=O)(=O)N(C)C)cc3)c2C)cc1` belongs “inactive”. On to `CC(C)C[C@@H]1COc2cc(N3CCC[C@@H]3CO)ccc2S(=O)(=O)N1`, for which the Potency entry was “inactive”. Take `Cc1cccc(-c2nc(Nc3ccc(O)cc3)c3ccccc3n2)c1`: the Potency was 11.6 µM (active).

For `O=C(COC(=O)CCc1c[nH]c(=O)[nH]1)Nc1ccccc1Cl`, the Potency entry was “inactive”. Still for that read-out and setting: to `COc1ccc(/C=C/C(=O)Nc2ccc(C34CC5CC(CC(O)(C5)C3)C4)cc2)cc1OC` belongs 2.59 µM (active); to `CN(C)CCNC(=O)Nc1cccc(Cl)c1Cl`, “inactive”; to `O=C(COC(=O)c1cc[n+]([O-])cc1)Nc1ccc(Cl)c(C(F)(F)F)c1`, “inactive”. On the same count and under the same terms, to `COc1cccc(C(=O)Nc2ccc(N3CCCC3)cc2)c1` belongs 18.4 µM (active); to `CC(=O)N1CCN(Cc2cc(=O)oc3cc(C)ccc23)CC1`, “inactive”; to `Cc1nc(N2CCN(c3ccccn3)CC2)c2c(C)c(C(=O)Nc3ccc(F)c(Cl)c3)sc2n1`, “inactive”. As for `O=C(NCc1ccc2c(c1)OCO2)c1cc(F)c(F)cc1Cl`, the Potency entry was “inactive”. The same measure, in the same setting: to `Cc1ccc(NC(=O)c2ccco2)cc1` belongs “inactive”; to `Cc1ccccc1NC(=O)Cc1nc(COC(=O)C(C)(C)Oc2ccc(Cl)cc2)cs1`, “inactive”.

Turning to `CCCCn1nnnc1C(c1cc2ccccc2o1)N(C)Cc1ccc(Cl)c(Cl)c1` (stereo not given), the Potency entry was “inactive”. Same read-out and setting: to `CC1(C(=O)Nc2ccc3c(c2)OCCO3)CN(S(C)(=O)=O)CC(=O)N1Cc1cccc(F)c1` (stereo not given) belongs “inactive”. As to `O=[N+]([O-])c1ccc(C=Nc2ccc(Cl)cc2Cl)s1`, the Potency was 11.2 µM (active). For `CCc1ccccc1OCC(=O)Nc1ccc(C)c(S(=O)(=O)N2CCCCCC2)c1`, the Potency result was “inactive”. Same read-out and setting: to `CC(C)CC1C(=O)N(Cc2cn(Cc3ccco3)nn2)CCS(=O)(=O)N1Cc1ccc(-c2ccc(Cl)c(Cl)c2)cc1` (stereo not given) belongs 18.4 µM (active).

As to `COCC(C)OC(=O)c1c(N)n(CCCN2CCOCC2)c2nc3ccccc3nc12` (stereo not given), the Potency entry is “inactive”. Same read-out and setting: to `CCn1c(/C=C/c2ccc([N+](=O)[O-])o2)nc2ccccc2c1=O` belongs 2.59 µM (active); to `N#Cc1cccc(NC(=O)c2cc(C3CCCCN3C(=O)CCc3ccccc3)on2)c1` (stereo not given), “inactive”.

Turning to `COc1ccccc1-n1c(SCC(=O)Nc2ccc(Cl)cc2)nc(O)c(Cc2ccccc2)c1=O`, the Potency entry is “inactive”.

As to `CN(C)CCNC(=O)/C(=C/c1cccc([N+](=O)[O-])c1)NC(=O)c1ccccc1`, the Potency entry was “inactive”.

In the case of `COc1ccc(C(C(=O)Nc2c(C)cccc2C)N2CCN(c3ccc(C)cc3)CC2)cc1` (stereo not given), the Potency entry was “inactive”.

As for `OC(c1ccccc1)c1nc(-c2cnc3ccccc3c2)cs1` (stereo not given), the Potency result was “inactive”. On the same count and under the same terms, to `CC(C)C1Cc2[nH][nH]c(=O)c2C(c2ccc(Cl)cc2)O1` (stereo not given) belongs “inactive”; to `Cc1ccc2nc(-c3ccncc3)cc(C(=O)Nc3ccc4c(c3)OCCO4)c2c1`, 9.2 µM (active); to `COc1cc(OC)cc(C(=O)N[C@H](C(=O)NNC(=O)c2ccc(Br)cc2)C(C)C)c1`, “inactive”.

On to `COc1ccc(Nc2ccc3ccccc3c2)cc1`, for which the Potency result is “inactive”. Regarding `CC1CCCN(S(=O)(=O)c2ccc(C(=O)Nc3nnc(-c4ccncc4)o3)cc2)C1` (stereo not given), the Potency result was “inactive”. The same measure, in the same setting: to `CCOC(=O)CSC1=C(C#N)C(c2sccc2C)CC(=O)N1` (stereo not given) belongs 1.41 µM (active); to `C#CCNC(=O)C[C@@H]1C[C@@]2(C(=O)OCC)CCCC=C2N(Cc2ccco2)C1=O`, “inactive”; to `CC1(C(=O)Nc2ccc3c(c2)OCCO3)CSCC(=O)N1CCOc1ccccc1` (stereo not given), “inactive”. `COc1cc(/C=N/NC(=O)Nc2ccccc2)ccc1OCCOc1ccccc1C`: the Potency is 7.08 µM (active). Still for that read-out and setting: to `COc1ccc(OC)c(C(O)c2ncc(-c3cccc(C(F)(F)F)c3)[nH]2)c1` (stereo not given) belongs “inactive”; to `Cc1sc2nc(SCC(N)=O)n(C)c(=O)c2c1C`, “inactive”. Still for that read-out and setting: to `Cc1ccc(-c2nc(-c3ccncc3)no2)c(C)c1` belongs “inactive”; to `O=S(=O)([N-]c1nc2ccccc2nc1-[n+]1ccc(Cc2ccccc2)cc1)c1ccc(Br)s1`, 20.6 µM (active).

For `CS(=O)(=O)c1cccc(-c2ccc3nncn3c2)c1`, the Potency result is “inactive”.

With `CC(=O)OCC(C)n1c(=O)c2ccccc2n1C(C)=O` (stereo not given), the Potency entry was “inactive”. Take `Cc1nc(-c2ccc(Cl)cc2)sc1C(=O)NN`: the Potency is 10.3 µM (active). Still for that read-out and setting: to `CCCCCNC(=O)C1C(=O)Nc2ccccc2C(=O)N1C(C)(C)C` (stereo not given) belongs “inactive”; to `CCOC(=O)COc1nc(C)cc(C(F)(F)F)c1C#N`, “inactive”. The same measure, in the same setting: to `COc1ccc(OCC(O)CN(C)C(=O)C(C)Oc2ccccc2)cc1` (stereo not given) belongs “inactive”; to `CCCC(=O)Nc1nc2ccc(NC(=O)c3c(F)c(F)c(OC)c(F)c3F)cc2s1`, 0.651 µM (active). The same measure, in the same setting: to `COc1ccc(NC(=O)CN(C)C(=O)c2cc(C)oc2C)cc1` belongs “inactive”; to `CC(C)c1nccn1S(=O)(=O)c1cc([N+](=O)[O-])ccc1Cl`, “inactive”; to `O=C(OCc1ccccc1)N1CCC2CC1c1ccc(-c3ccc4c(c3)OCO4)cc12` (stereo not given), “inactive”. As for `CCc1nc2ccc(C(=O)NC3CCN(Cc4ccccc4)CC3)cn2c1N(C)CCN1CCOCC1`, the Potency entry was “inactive”. As for `CC(C)CNC(=O)C1(C)CCCN1C(=O)CSc1ccccc1` (stereo not given), the Potency result was “inactive”.

As for `O=C(NCCc1ccccc1)c1cccc(NC(=O)c2ccccc2)c1`, the Potency entry was “inactive”. The same measure, in the same setting: to `C/C(=N\NC(=O)c1ccoc1C)c1ccccc1O` belongs 13 µM (active); to `COc1ccc(NC(=O)C2Cc3c(-c4cccc(NC(C)=O)c4)ccnc3O2)cc1OC` (stereo not given), “inactive”; to `COc1ccc(/C(N)=N/OC(=O)Cc2ccccc2)cc1`, “inactive”. Still for that read-out and setting: to `C=CC(=O)OCCOCCOCCOCCOC(=O)C=C` belongs 23.1 µM (active). For the compound `Cc1ccc(S(=O)(=O)N(Cc2cccc([N+](=O)[O-])c2)C(=O)N2CCN(C)CC2)cc1`, the Potency entry was “inactive”. The same measure, in the same setting: to `CCCCc1ccc(S(=O)(=O)NC(=O)C2(C)CCN2C(=O)c2c(C)noc2C)cc1` (stereo not given) belongs “inactive”; to `Nc1nc(Nc2ccccc2F)nc(NC2CCCCC2)c1[N+](=O)[O-]`, 18.4 µM (active); to `CCc1nc2c(OCC(=O)C(C)(C)C)cccn2c1N(C)C(=O)c1ccccc1F`, “inactive”. Same read-out and setting: to `CC(C)(C)C(=O)c1c(N)[nH]c(C(=O)c2ccccc2)c1-c1ccc(F)cc1` belongs “inactive”. Consider `COc1ccc2c(c1)c(=Cc1ccc(N(C)C)cc1)c1cc(-c3ccccc3)[n+](C)n12`, for which the Potency is 5.17 µM (active). Take `c1cc(-c2ccc3[nH]ccc3c2)n2ccnc2c1`: the Potency result was “inactive”. The same measure, in the same setting: to `CCOc1ncccc1C(=O)Nc1ccc2c(c1)OCCO2` belongs “inactive”.

For the compound `COc1cc(C(=O)OCCCN2CCOCC2)cc(OC)c1OC`, the Potency result was “inactive”. On the same count and under the same terms, to `CCOCCCn1c(NN)nc2ccccc2c1=O` belongs “inactive”. Regarding `O=C(Nc1ccc(Cl)cc1)N1CCc2[nH]c3ccccc3c2C1`, the Potency result was “inactive”. Still for that read-out and setting: to `O=C(NCCC1CCCCN1S(=O)(=O)c1ccc(F)cc1)C(=O)NC1CC1` (stereo not given) belongs “inactive”; to `O=C(CSc1ncn[nH]1)Nc1nc2c(F)c(F)c(F)cc2s1`, “inactive”; to `CCOC(=O)c1cnn2c(SC)ncnc12`, “inactive”.
